Screens: PubChem, National Center for Advancing Translational Sciences (NCATS)
D1 potentiator – Potentiators of Human D1 Dopamine Receptor: qHTS | HEK293 TREx D1 cells, calcium flux, dopamine EC20 potentiation | AID 504651, 2011 | 360,000 tested, 0.036% active | potentiation, % at 10 µM; in the data active = potentiation above about 30%
DRD3 agonist – qHTS of D3 Dopamine Receptor Agonist: qHTS. D(3) dopamine receptor (Homo sapiens), P35462. 410,000 tested, 0.58% active. max activation, %. D3R DiscoveRx beta-arrestin cells, luminescence, 90 min. AID 652048, 2013; in the data active = max activation above about 30%
Target sequence (P35462 whole entry, looked up): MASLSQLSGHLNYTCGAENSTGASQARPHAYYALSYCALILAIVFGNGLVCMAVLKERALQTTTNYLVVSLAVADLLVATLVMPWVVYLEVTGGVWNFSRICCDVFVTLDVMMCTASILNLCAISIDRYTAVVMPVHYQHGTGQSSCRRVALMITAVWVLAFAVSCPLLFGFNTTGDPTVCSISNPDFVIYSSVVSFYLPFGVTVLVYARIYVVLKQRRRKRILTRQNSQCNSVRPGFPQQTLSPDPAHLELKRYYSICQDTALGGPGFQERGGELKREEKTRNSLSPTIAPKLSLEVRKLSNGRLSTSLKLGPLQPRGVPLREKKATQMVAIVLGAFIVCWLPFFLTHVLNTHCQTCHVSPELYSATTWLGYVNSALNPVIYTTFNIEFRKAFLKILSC
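Cells at 1500/well, incubated overnight, then treated with pinned compounds (dopamine as control) for 90 min at 37 degrees C. DiscoveRx reagent added for 30 - 60 minutes at room temperature; luminescence read.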
D1 antagonist – Antagonist of Human D 1 Dopamine Receptor: qHTS. D(1A) dopamine receptor (Homo sapiens), P21728. HEK293 TREx D1 cells, calcium flux, dopamine EC80; hits give low values. activity change, negative = inhibition, % at 10 µM. 360,000 tested, 3.2% active. AID 504652, 2011; in the data active = activity change below about -30%
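Calcium flux readout: force-coupled, inducible Hek293 Trex D1 line, cells induced overnight at 30 C with tetracycline, dye-loaded 30–90 min at RT. Antagonism scored against EC80 dopamine challenge given 180 s after compound.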
DRD3 antagonist – qHTS of D3 Dopamine Receptor Antagonist: qHTS | D(3) dopamine receptor (Homo sapiens), P35462 | D3R cells, DiscoveRx beta-arrestin luminescence, antagonist mode; hits give low values | max response, negative = inhibition, % | 360,000 tested, 2.5% active; in the data active = max response below about -50%; inconclusive = no clear call, values can overlap the other calls
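Cells plated overnight at 1500 cells/well, then exposed to library compounds with dopamine controls for 90 minutes at 37 degrees C. DiscoveRx reagent added for 30–60 minutes at room temperature; luminescence read, quantitative HTS format.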
D1 agonist – Allosteric Agonists of the Human D1 Dopamine Receptor: qHTS | 360,000 tested, 1% active | HEK293 T-REx D1 cells, calcium flux, agonist mode | D(1A) dopamine receptor (Homo sapiens), P21728 | activation, % at 2 µM; in the data active = activation above about 30%
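Tetracycline-induced HEK293 TREx D1 cells, force-coupled to calcium signalling, were dye-loaded with a no-wash calcium kit. Compound was pin-added after a 10 s baseline. Fluorescence was read kinetically at 1 cycle/s for 180 s, with calcium rises flagged as agonism.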
A number is an active result; - = inactive; ? = inconclusive; . = not tested or not shown; ! = not active in a repeat. Shown are actives, neighbours in structure and some others; about 6% of the full set was active somewhere.

SMILES	D1 potentiator	DRD3 agonist	D1 antagonist	DRD3 antagonist	D1 agonist
O=C1c2ccccc2NC(c2ccccc2)N1c1ccc(O)cc1 (centres undefined)	-	-	-	-	-
CCC(C)NC(=O)Cn1c(=O)c2cccn2c2ccc(F)cc21 (centres undefined)	-	-	-	.	-
Cc1cc(OCc2ccc(C(=O)n3cccn3)o2)ccc1Cl	-	-	-	-	-
Cc1cccc(C(=O)NC(NCCc2ccccc2)C(Cl)(Cl)Cl)c1 (centres undefined)	-	-	-41.4	-	-
Cn1cnc(C(=O)N2CCN(c3ccccc3)CC2)c1C(=O)N1CCN(c2ccccc2)CC1	-	-	-39	?	-
Cc1cnc(NC(=O)C2=C(O)c3ccccc3S(=O)(=O)N2C)s1	-	-	-51.8!	?	-
Cc1cc(C)cc(OCCOCCn2c(-c3ccc(Cl)cc3)nc3ccccc3c2=O)c1	-	-	-	.	-
CCOC(=O)N1CCN(C(=O)c2ccc3c(c2)N(Cc2ccccc2)CCS3)CC1	-	-	-34	-	-
COc1ccc(N2CCN(C(=O)C(C)n3nc(C)c4sc5ccccc5c4c3=O)CC2)cc1 (centres undefined)	-	-	-	.	-
CCCCC(=O)N1CCN(c2nc(-c3ccc(F)cc3)cs2)CC1	-	-	-30.5	-	-
CCCCOc1ccc(S(=O)(=O)NC(=O)C2(C)CCN2C(=O)CCc2ccccc2)cc1 (centres undefined)	.	-	.	-50	.
CN1CCCC(CN2c3ccccc3Sc3ccccc32)C1 (centres undefined)	-	-	-	-	42
O=C(Nc1ccccc1)c1ccc(Br)c(S(=O)(=O)N2CCCCC2)c1	-	-	-	.	-
CN1CCc2cc(O)c(O)cc2C(c2ccccc2)C1 (centres undefined)	-	108	-88	-	-
O=C(O)c1ccc(CNCc2cccc(Cl)c2)cc1	-	-	-	-	-
O=C(Cn1c(=O)n(Cc2ccc3c(c2)OCO3)c(=O)c2oc3ccccc3c21)Nc1ccccc1F	-	-	-	.	-
CCOC(=O)N1CCN(CC(O)COc2ccccc2C(C)(C)C)CC1 (centres undefined)	-	-	-	-	-
Cc1cc(NC(=O)c2c(F)cccc2F)n(-c2nc3ccccc3[nH]2)n1	-	37	-	-96	-
CC(C)(C)OC(=O)NCc1ccc(CNC(=O)c2nc[nH]c2C(=O)NCc2ccccc2)cc1	-	-	-53	-	-
Cc1cc(Cl)ccc1NC(=O)CN1CCC(C(O)(c2ccccc2)c2ccccc2)CC1	-	-	-	-62	-
N#C/C(=C\c1ccc(N2CCOCC2)o1)C(=O)NC1CCCCC1	-	-	-	-	68.8
Cc1ccc(-n2c(Cc3ccccc3)nnc2SCc2nc(-c3cccs3)no2)cc1C	-	-	-	.	-
CC(CCc1ccccc1)NC(=O)COC(=O)c1ccc(S(C)(=O)=O)c([N+](=O)[O-])c1 (centres undefined)	-	-	-	-78	-
CCOc1ccc(NC(=O)CCC(=O)NNS(=O)(=O)c2ccccc2[N+](=O)[O-])cc1	-	-	-	-	224
COc1ccc(C(=O)Nc2cccc(C(=O)O)c2)cc1S(=O)(=O)N1CCCC1	-	-	-	-	-
SMILES	D1 potentiator	DRD3 agonist	D1 antagonist	DRD3 antagonist	D1 agonist
CCOc1ccc(-c2cc(NC(=O)c3ccccc3)c(C(=O)OC)s2)cc1	-	-	-	.	-
CC1(c2ccc(OC(F)F)cc2)NC(=O)N(CC(=O)Nc2ccccc2)C1=O (centres undefined)	-	-	-59	-	59
Cc1cc(C)cc(N=Cc2ccc([N+](=O)[O-])s2)c1	-	-	-	?	-
Cc1ccc(S(=O)(=O)CCC(=O)NC2CCCCC2)cc1	-	-	-	-	-
CC(Oc1ccc(Br)cc1)C(=O)Nc1ccncc1 (centres undefined)	-	-	-	-	-
CC(=O)Nc1ccc(S(=O)(=O)N2CCN=C2SCc2cccc(C)c2)cc1	-	-	-	-	-
CN(C(=O)c1cc2n(n1)C(C(F)(F)F)CC(c1ccco1)N2)c1ccccc1 (centres undefined)	-	-	-50	-	-
Cc1ccc(SCC(=O)OCn2nnc3ccccc3c2=O)cc1C	-	-	-33	-	-
